Experimental data reported in PubChem BioAssay AID1159580 (chemical genetic matrix, 2015).
The whole screen tested about 5,500 compounds, of which about 2,000 (36%) were called active. Another 18% or so got no clear call; they are omitted. The list shows a part of the results. Unmarked numbers belong to inactive results. Rule as the data show it: active = normalized growth mostly below about 0.91 (no sharp cut-off); inconclusive = no clear call, values can overlap the other calls; inactive = mostly above about 0.92.

Assay: chemical genetic growth profiling, strain panel (AID 1159580);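 also: tested at 20 µM; growth read once vehicle control cultures reached saturation at 30 °C; 1 = growth at the plate median or of vehicle wells; lower values mean less growth of the strain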
Settings: S. cerevisiae deletion strains, growth OD

SMILES: Oc1cc(O)c2c(c1)OC(c1cc(O)c(O)c(O)c1)C(O)C2c1c(O)cc(O)c2c1OC(c1cc(O)c(O)c(O)c1)C(O)C2c1c(O)cc(O)c2c1OC(c1cc(O)c(O)c(O)c1)C(O)C2 (stereo not given)
- normalized growth (locus YAL013W, strain DEP1, stronger effect = lower value): 0.977
- normalized growth (locus YBR021W, strain FUR4, stronger effect = lower value): 1.02
- normalized growth (locus YBR229C, strain ROT2, stronger effect = lower value): 0.992
- normalized growth (locus YCL029C, strain bik1, stronger effect = lower value): 0.999
- normalized growth (locus YDL035C, strain GPR1, stronger effect = lower value): 0.889
- normalized growth (locus YDL074C, strain BRE1, stronger effect = lower value): 0.846
- normalized growth (locus YDL101C, strain DUN1, stronger effect = lower value): 0.913
- normalized growth (locus YDL134C, strain PPH21, stronger effect = lower value): 0.937
- normalized growth (locus YDL185W, strain tfp1, stronger effect = lower value): 0.973
- normalized growth (locus YDL192W, strain arf1, stronger effect = lower value): 0.948
- normalized growth (locus YDR101C, strain arx1, stronger effect = lower value): 1.03
- normalized growth (locus YDR150W, strain NUM1, stronger effect = lower value): 0.964
- normalized growth (locus YDR162C, strain NBP2, stronger effect = lower value): 0.84
- normalized growth (locus YDR318W, strain mcm21, stronger effect = lower value): 0.973
- normalized growth (locus YDR388W, stronger effect = lower value): 1
- normalized growth (locus YDR502C, strain sam2, stronger effect = lower value): 0.979
- normalized growth (locus YEL061C, strain CIN8, stronger effect = lower value): 0.933
- normalized growth (locus YER110C, stronger effect = lower value): 1.02
- normalized growth (locus YER155C, strain BEM2, stronger effect = lower value): 1.02
- normalized growth (locus YER167W, strain BCK2, stronger effect = lower value): 1.02
- normalized growth (locus YGL078C, strain dbp3, stronger effect = lower value): 1.02
- normalized growth (locus YGL086W, strain mad1, stronger effect = lower value): 0.964
- normalized growth (locus YGL248W, strain PDE1, stronger effect = lower value): 0.911
- normalized growth (locus YGR078C, strain PAC10, stronger effect = lower value): 0.918
- normalized growth (locus YGR135W, strain pre9, stronger effect = lower value): 0.912
- normalized growth (locus YGR229C, strain SMI1, stronger effect = lower value): 0.747 (active)
- normalized growth (locus YGR252W, strain gcn5, stronger effect = lower value): 0.963
- normalized growth (locus YHR030C, strain SLT2, stronger effect = lower value): 0.972
- normalized growth (locus YHR079C, strain IRE1 (second series), stronger effect = lower value): 1.04
- normalized growth (locus YHR094C, strain hxt1, stronger effect = lower value): 1.02
- normalized growth (locus YHR129C, strain ARP1, stronger effect = lower value): 0.915 (active)
- normalized growth (locus YHR200W, strain rpn10, stronger effect = lower value): 0.98
- normalized growth (locus YIL066C, strain RNR3, stronger effect = lower value): 0.919
- normalized growth (locus YIL073C, strain SPO22, stronger effect = lower value): 0.9
- normalized growth (locus YIL125W, strain kgd1, stronger effect = lower value): 1.02
- normalized growth (locus YIR030C, strain dcg1, stronger effect = lower value): 1
- normalized growth (locus YJL095W, strain BCK1, stronger effect = lower value): 0.845
- normalized growth (locus YJL134W, strain LCB3, stronger effect = lower value): 0.99
- normalized growth (locus YJL168C, strain set2, stronger effect = lower value): 1
- normalized growth (locus YJL187C, strain SWE1 (second series), stronger effect = lower value): 0.775 (active)
- normalized growth (locus YJR043C, strain POL32, stronger effect = lower value): 0.857
- normalized growth (locus YKL009W, strain mrt4, stronger effect = lower value): 1.15 [resistant] (active)
- normalized growth (locus YKL068W, stronger effect = lower value): 1.02
- normalized growth (locus YKL085W, strain MDH1 (second series), stronger effect = lower value): 1.01
- normalized growth (locus YKL085W, strain MDH1, stronger effect = lower value): 1.01
- normalized growth (locus YKL190W, strain CNB1, stronger effect = lower value): 0.961
- normalized growth (locus YKR001C, strain vps1, stronger effect = lower value): 0.982
- normalized growth (locus YLR039C, strain RIC1, stronger effect = lower value): 0.836
- normalized growth (locus YLR058C, strain SHM2, stronger effect = lower value): 0.835 (active)
- normalized growth (locus YLR102C, strain apc9, stronger effect = lower value): 1.02
- normalized growth (locus YLR262C, strain YPT6, stronger effect = lower value): 0.935
- normalized growth (locus YLR268W, strain sec22, stronger effect = lower value): 0.96
- normalized growth (locus YLR330W, strain CHS5, stronger effect = lower value): 1
- normalized growth (locus YLR342W, strain FKS1 (second series), stronger effect = lower value): 0.919
- normalized growth (locus YLR371W, strain rom2, stronger effect = lower value): 0.91
- normalized growth (locus YLR418C, strain cdc73, stronger effect = lower value): 0.92
- normalized growth (locus YML016C, strain PPZ1, stronger effect = lower value): 0.94
- normalized growth (locus YML032C, strain rad52, stronger effect = lower value): 1
- normalized growth (locus YML124C, strain tub3, stronger effect = lower value): 1.01
- normalized growth (locus YMR078C, strain ctf18, stronger effect = lower value): 1.01
- normalized growth (locus YMR223W, strain ubp8, stronger effect = lower value): 0.947
- normalized growth (locus YMR307W, strain GAS1, stronger effect = lower value): 0.928
- normalized growth (locus YNL067W, strain RPL9B, stronger effect = lower value): 0.917
- normalized growth (locus YNL233W, strain BNI4, stronger effect = lower value): 0.945
- normalized growth (locus YNL250W, strain rad50, stronger effect = lower value): 1
- normalized growth (locus YNL271C, strain bni1, stronger effect = lower value): 0.989
- normalized growth (locus YNL298W, strain CLA4, stronger effect = lower value): 1.01
- normalized growth (locus YNL307C, strain MCK1, stronger effect = lower value): 1.02
- normalized growth (locus YNL322C, strain KRE1, stronger effect = lower value): 0.916 (active)
- normalized growth (locus YNR052C, strain pop2, stronger effect = lower value): 0.952
- normalized growth (locus YOL012C, strain htz1): 0.566
- normalized growth (locus YOL147C, strain pex11, stronger effect = lower value): 1.01
- normalized growth (locus YOR061W, strain CKA2, stronger effect = lower value): 0.931
- normalized growth (locus YOR069W, strain VPS5, stronger effect = lower value): 0.976
- normalized growth (locus YOR136W, strain idh2, stronger effect = lower value): 1.02
- normalized growth (locus YOR144C, strain elg1, stronger effect = lower value): 1
- normalized growth (locus YOR184W, strain ser1, stronger effect = lower value): 0.968
- normalized growth (locus YOR316C, strain cot1, stronger effect = lower value): 1.01
- normalized growth (locus YPL055C, strain LGE1, stronger effect = lower value): 0.886
- normalized growth (locus YPL241C, strain CIN2, stronger effect = lower value): 0.974
- normalized growth (locus YPR119W, strain clb2, stronger effect = lower value): 1.02
- normalized growth (locus YPR141C, strain kar3, stronger effect = lower value): 1
- normalized growth (locus YPR163C, strain tif3, stronger effect = lower value): 1.01
- normalized growth (locus YPR167C, strain met16, stronger effect = lower value): 0.982
- normalized growth (strain wtn01, stronger effect = lower value): 1.01
